Experimental findings from PubChem BioAssay (EPA / NIEHS) are described below.

Values joined by “and” are separate entries in the source; they are usually repeats but may differ in a detail not shown here. Equal values may be shown once. Where a structure was tested more than once in an assay, its records may differ in their call. Active and inactive are the calls of the source. Rule for the calls: active = hit-call score of the fitted dose curve at least 0.9, where 1 is the maximum; inactive = score below 0.9.

The nature of assay [1]: ATG_M_06_CIS: Attagene CIS-FACTORIAL HepG2 Assay for M06 Transcription Factor (Internal Marker) (AID 2282950). The following applies: HepG2 Attagene CIS-FACTORIAL M06 internal marker reporter; actives raise or lower the signal. The procedure, abridged: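 HepG2 liver cells, 24 h exposure. Reporter transcripts from transfected cis-element constructs quantified by RT-PCR/capillary electrophoresis fluorescence. Bidirectional curve fit against DMSO.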

Assay [2] deals with Hypoxia-inducible factor 1-alpha (Homo sapiens) (UniProt Q16665). Put plainly: ATG_HIF1a_CIS: Attagene CIS-FACTORIAL HepG2 Assay for human Hypoxia Inducible Factor 1 (HIF1A) (AID 2282951). To be noted: HepG2 Attagene cis-factorial HIF1a reporter transcription; actives raise or lower the signal. The procedure, abridged: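 Fluorescence intensity of capillary-separated, 6-FAM-labelled reporter amplicons gives mRNA induction in HepG2 cells carrying transfected cis-promoter reporter units; cells exposed 24 h, responses fitted up or down from DMSO.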
Sequence of Hypoxia-inducible factor 1-alpha (Homo sapiens) (Q16665 whole entry, looked up): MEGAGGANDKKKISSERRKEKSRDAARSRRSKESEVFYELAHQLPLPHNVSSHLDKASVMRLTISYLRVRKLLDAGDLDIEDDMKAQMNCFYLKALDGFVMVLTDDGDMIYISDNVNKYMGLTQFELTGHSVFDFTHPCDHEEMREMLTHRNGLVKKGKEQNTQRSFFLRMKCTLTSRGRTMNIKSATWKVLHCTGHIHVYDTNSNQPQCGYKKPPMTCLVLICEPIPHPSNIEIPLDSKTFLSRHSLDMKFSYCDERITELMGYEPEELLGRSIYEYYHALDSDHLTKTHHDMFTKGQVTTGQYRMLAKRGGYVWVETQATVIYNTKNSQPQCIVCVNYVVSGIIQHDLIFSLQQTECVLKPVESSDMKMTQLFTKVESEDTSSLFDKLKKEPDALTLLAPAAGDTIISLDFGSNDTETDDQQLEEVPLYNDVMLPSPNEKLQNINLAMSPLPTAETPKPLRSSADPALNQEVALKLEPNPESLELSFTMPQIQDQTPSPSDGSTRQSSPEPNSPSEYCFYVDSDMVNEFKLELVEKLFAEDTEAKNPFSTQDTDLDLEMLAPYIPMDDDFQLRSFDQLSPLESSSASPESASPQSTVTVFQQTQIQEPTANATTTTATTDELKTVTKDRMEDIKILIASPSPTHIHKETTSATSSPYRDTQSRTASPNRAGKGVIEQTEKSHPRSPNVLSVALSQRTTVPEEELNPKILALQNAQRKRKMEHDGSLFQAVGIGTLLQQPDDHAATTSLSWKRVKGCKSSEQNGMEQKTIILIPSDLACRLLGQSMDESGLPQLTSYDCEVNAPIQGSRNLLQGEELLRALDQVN

Assay [3] deals with Heat shock factor protein 1 (Homo sapiens) (UniProt Q00613). Put plainly: ATG_HSE_CIS: Attagene CIS-FACTORIAL HepG2 Assay for human Heat Shock Transcription Factor 1 (HSE) (AID 2282953). The following applies: HepG2 HSE cis-reporter, Attagene RNA transcription; actives raise or lower the signal. The procedure, abridged: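 Endogenous transcription factor activity captured via cis-promoter reporter units transfected into HepG2; treatment lasted 24 h. Fluorescence intensity of reporter fragments analysed with bidirectional curve fitting, DMSO baseline.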
Sequence of Heat shock factor protein 1 (Homo sapiens) (Q00613 whole entry, looked up, the tested form may be a part): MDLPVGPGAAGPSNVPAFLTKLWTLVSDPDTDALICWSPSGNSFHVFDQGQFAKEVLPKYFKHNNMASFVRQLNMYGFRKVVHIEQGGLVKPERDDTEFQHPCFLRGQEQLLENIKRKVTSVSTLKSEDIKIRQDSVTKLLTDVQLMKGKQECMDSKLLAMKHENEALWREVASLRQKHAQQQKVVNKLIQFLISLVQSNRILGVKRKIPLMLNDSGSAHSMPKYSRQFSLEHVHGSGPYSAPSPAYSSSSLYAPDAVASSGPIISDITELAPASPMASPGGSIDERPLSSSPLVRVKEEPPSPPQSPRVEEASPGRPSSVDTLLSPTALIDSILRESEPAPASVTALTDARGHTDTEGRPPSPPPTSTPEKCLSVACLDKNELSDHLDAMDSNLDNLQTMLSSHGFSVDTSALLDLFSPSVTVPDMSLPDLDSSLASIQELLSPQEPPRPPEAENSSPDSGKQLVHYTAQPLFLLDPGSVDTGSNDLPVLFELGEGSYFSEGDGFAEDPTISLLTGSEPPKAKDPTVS

The nature of assay [4]: ATG_MRE_CIS: Attagene CIS-FACTORIAL HepG2 Assay for human Metal Responsive Element (MRE) (AID 2282954). The following applies: HepG2 MRE cis-reporter transcription, Attagene multiplex; actives raise or lower the signal. The procedure, abridged: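 Transient MRTU transfection of HepG2 (FuGene 6); 24 h dosing; total RNA → oligo(dT) RT, PCR, 6-FAM primer extension, HpaI cut, CE. Bidirectional fit vs DMSO.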

A short description of assay [5]: ATG_PBREM_CIS: Attagene CIS-FACTORIAL HepG2 Assay for human Phenobarbital-responsive Enhancer Module (PBREM) (AID 2282955). To be noted: HepG2 PBREM cis-reporter, Attagene multiplexed transcription; actives raise or lower the signal. The procedure, abridged:
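Cells were transfected with cis-element reporter units and treated for 24 h, after which RNA was extracted and reporter transcripts measured by RT-PCR and capillary electrophoresis.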

For assay [6], the target named is Paired box protein Pax-6 (Homo sapiens) (UniProt P26367). Put plainly: ATG_Pax6_CIS: Attagene CIS-FACTORIAL HepG2 Assay for human Paired Box 6 (PAX6) (AID 2282956). The following applies: HepG2 CIS-FACTORIAL PAX6 reporter transcription, RNA readout; actives raise or lower the signal. The procedure, abridged:
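HepG2 cells transiently transfected with multiplexed cis-promoter reporter units (endogenous TF activity) were dosed for 24 h. Reporter mRNA was quantified by RT-PCR, 6-FAM labeling, HpaI digestion and capillary electrophoresis; bidirectional fitting versus DMSO baseline.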

Assay [7] is described as follows: ATG_PXRE_CIS: Attagene CIS-FACTORIAL HepG2 Assay for human Pregnane X Receptor Element (PXRE) (AID 2282957). The following applies: HepG2 Attagene CIS-FACTORIAL PXRE reporter, mRNA; actives raise or lower the signal. The procedure, abridged:
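Cis-element reporter mRNA in human hepatoma HepG2 cells is measured 24 h post-dosing by RT-PCR, primer-extension labeling and capillary electrophoresis; gain or loss of signal is fitted relative to DMSO.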

Assay [8] can be described thus: ATG_PPRE_CIS: Attagene CIS-FACTORIAL HepG2 Assay for human Peroxisome Proliferator-activated Response Element (PPRE) (AID 2282958). The following applies: HepG2 PPRE cis-element reporter, Attagene transcription factor profiling; actives raise or lower the signal. The procedure, abridged:
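In this cell-based multiplex, a PPRE cis element drives a reporter sequence in transiently transfected HepG2 cells. Following 24 h treatment, labeled cDNA amplicons are sized and quantified by capillary electrophoresis, with DMSO defining baseline.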

Assay [9] can be described thus: ATG_RORE_CIS: Attagene CIS-FACTORIAL HepG2 Assay for human RAR-related Orphan Receptor Element (RORE) (AID 2282959). To be noted: HepG2 Attagene cis-factorial RORE reporter, mRNA; actives raise or lower the signal. The procedure, abridged: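 Endogenous factor activity at a cis response element is read as reporter transcript levels in HepG2 cells, 24 h post-dose. Transcripts are quantified by RT-PCR with capillary electrophoresis, and data fitted in both directions against DMSO.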

The target of assay [10] is Hepatocyte nuclear factor 6 (Homo sapiens) (UniProt Q9UBC0). Put plainly: ATG_HNF6_CIS: Attagene CIS-FACTORIAL HepG2 Assay for human Hepatocyte Nuclear Factor 6 (HNF6) (AID 2282952). To be noted: HepG2 Attagene cis-factorial HNF6 reporter transcription; actives raise or lower the signal. The procedure, abridged: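 Transiently transfected HepG2 cells expressing cis-regulated reporter transcription units were exposed to chemical for 24 h in a 24-well format. Reporter transcript abundance was determined by fluorescence capillary electrophoresis.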
Sequence of Hepatocyte nuclear factor 6 (Homo sapiens) (Q9UBC0 whole entry, looked up): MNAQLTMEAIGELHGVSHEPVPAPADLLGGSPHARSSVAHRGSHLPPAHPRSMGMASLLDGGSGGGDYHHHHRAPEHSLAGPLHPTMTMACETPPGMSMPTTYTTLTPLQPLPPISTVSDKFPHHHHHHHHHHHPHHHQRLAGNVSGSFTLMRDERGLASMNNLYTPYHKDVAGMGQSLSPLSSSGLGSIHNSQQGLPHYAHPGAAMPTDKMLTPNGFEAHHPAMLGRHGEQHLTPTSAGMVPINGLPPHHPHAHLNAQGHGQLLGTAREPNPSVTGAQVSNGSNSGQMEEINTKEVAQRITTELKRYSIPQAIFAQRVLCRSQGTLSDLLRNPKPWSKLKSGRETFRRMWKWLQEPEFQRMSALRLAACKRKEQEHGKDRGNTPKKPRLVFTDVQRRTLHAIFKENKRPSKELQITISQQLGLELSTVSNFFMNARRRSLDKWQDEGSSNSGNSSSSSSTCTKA

Sequence of Paired box protein Pax-6 (Homo sapiens) (P26367 whole entry, looked up): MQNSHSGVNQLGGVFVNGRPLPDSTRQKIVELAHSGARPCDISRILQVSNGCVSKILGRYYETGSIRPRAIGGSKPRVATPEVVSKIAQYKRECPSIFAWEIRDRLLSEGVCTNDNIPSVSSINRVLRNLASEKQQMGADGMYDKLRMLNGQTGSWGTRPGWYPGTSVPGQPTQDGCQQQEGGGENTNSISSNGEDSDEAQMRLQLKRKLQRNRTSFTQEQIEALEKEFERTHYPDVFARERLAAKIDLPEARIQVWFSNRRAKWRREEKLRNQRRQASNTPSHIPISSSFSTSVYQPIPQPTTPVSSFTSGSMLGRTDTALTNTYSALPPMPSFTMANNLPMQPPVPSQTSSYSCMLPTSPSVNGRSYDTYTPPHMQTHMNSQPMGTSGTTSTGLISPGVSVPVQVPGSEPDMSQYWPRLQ

As a reminder, the AC50 is the concentration giving half of the maximal activity seen. Regarding `O=C/C=C/c1ccccc1`, the outcome in assay [1], in assay [2], in [3], in assay [4], in assay [5] and in assay [6] was inactive. The compound was called inactive in assay [8] and in [9]. Also, in [7], the AC50 is 9.96 µM (active).
`Nc1cccc(Cl)c1`: the call in [1], in [2], in assay [10], in [4], in assay [5] and in assay [6] was inactive. The compound was classed as inactive in assay [8] and in assay [9].
For `CCCCC(CC)CO[N+](=O)[O-]` (stereo not drawn), the compound was called inactive in assay [1], in assay [4], in [6] and in assay [7]. Besides, the AC50 in [2] is 4.37 µM (active); in [10] it was 151 µM (active); in assay [9], 99.5 µM (active).
Turning to `O=Cc1cccc(Oc2ccccc2)c1`, the compound was called inactive in assay [1], in assay [2], in [10], in assay [4], in [5] and in assay [6]. The compound was called inactive in [7] and in assay [9].
As to `CCOP(=S)(OCC)SCCS(=O)(=O)CC`, the result in assay [1], in assay [2], in assay [10], in [6], in assay [8] and in [9] was inactive. Moreover, the AC50 in [7] was 11.5 µM (active).
Turning to `CC(C)(OO)c1ccccc1`, the call in assay [1], in assay [2], in assay [10], in [4], in assay [5] and in [6] was inactive. Moreover, the call in assay [7] and in assay [9] was inactive.
Regarding `CCOC(=O)CP(=O)(OCC)OCC`, the compound was called inactive in [1], in assay [10], in assay [4], in assay [6], in [8] and in [9]. Further, the AC50 in assay [2] is 0.0931 µM (active); in [7], 100 µM (active).
As to `Cc1ccccc1N`, the outcome in assay [1], in assay [2], in [10], in assay [5], in [6] and in [9] was inactive.
Turning to `CCCCCCCCSC(=O)Oc1cc(Cl)nnc1-c1ccccc1`, the compound was classed as inactive in [1], in assay [2], in [10], in [4], in [8] and in assay [9]. Moreover, the AC50 in [6] is 146 µM (active).
With `ClC1=C(Cl)[C@]2(Cl)[C@@H]3[C@@H](Cl)[C@@H](Cl)C[C@@H]3[C@@]1(Cl)C2(Cl)Cl`, the outcome in assay [1], in assay [2], in assay [10], in assay [5], in assay [6] and in assay [8] was inactive. In addition, the outcome in assay [9] was inactive.
For the compound `[O-][Cl+2]([O-])O`, the compound was called inactive in [1], in assay [2], in [3], in assay [4], in assay [5] and in [6]. Also, the AC50 in [7] is 69 µM (active).
`Clc1ccc(C2(Cn3cncn3)CC(Br)CO2)c(Cl)c1` (stereo not drawn): the call in assay [1] and in [6] was inactive. Moreover, the AC50 in assay [2] was 26 µM (active); in assay [3], 177 µM (active); in assay [4] it was 145 µM (active); in assay [5] it was 6.34 µM (active); in [7], 1.23 µM (active); in [8] it was 99.5 µM (active). Moreover, the AC50 in assay [9] was 70.7 µM (active).
With `COc1cc(-c2ccc(N)c(OC)c2)ccc1N`, the result in [1], in [2], in assay [3], in assay [5], in assay [6] and in [7] was inactive. Also, the half-maximal activity concentration (AC50) in assay [4] was 49.7 µM (active) and 57.9 µM (active); in [5], 29.2 µM (active); in assay [6] it was 19.9 µM (active); in assay [7] it was 25.2 µM (active); in assay [8] it was 43.9 µM (active) and 11.8 µM (active); in assay [9] it was 15.7 µM (active) and 33.6 µM (active).
As to `CC(C)(C)c1cc(O)ccc1O`, the compound was classed as inactive in assay [1], in [10] and in assay [5]. Moreover, the AC50 is 120 µM (active) in assay [4]; 124 µM (active) in assay [6]; 4.27 µM (active) in assay [7]; 65.6 µM (active) in assay [8]; 54.6 µM (active) in assay [9].
For `ClC(Cl)=C(Cl)C(Cl)=C(Cl)Cl`, the call in [1], in assay [2], in [6], in assay [8] and in assay [9] was inactive. Moreover, the AC50 in [3] was 144 µM (active).
For the compound `CC(C)c1cccc(C(C)C)c1O`, the call in assay [1], in [10], in assay [3], in assay [4], in [5] and in assay [6] was inactive. Also, the outcome in assay [8] and in [9] was inactive. Further, the half-maximal activity concentration (AC50) in assay [7] was 3.76 µM (active).
On to `COP(=O)(OC)OC`, for which the result in [1], in assay [2], in assay [3], in assay [5], in assay [6] and in [9] was inactive. For the same compound, in [7], the AC50 is 32.7 µM (active).
